Results from ChEMBL document CHEMBL4513216, “Probing the Open Global Health Chemical Diversity Library for Multistage-Active Starting Points for Next-Generation Antimalarials” (ACS Infect Dis, 2020).
Out of some 69,000 compounds screened, about 8,600 (12%) showed an effect of 50% or more. Shown is part of a subset that was picked to be rich in strong results.

test system: Plasmodium berghei; assay: Screen against P. berghei liver stage (PbLuc), transformed with Luciferase, at 10uM; assay type: functional, HepG2; settings: tested at 10 uM

| SMILES | INHIBITION [%] |
| --- | --- |
| CCS(=O)(=O)N1Cc2cncn2CC(C(=O)NCC2CC2)C1 (stereo not drawn) | 24 |
| CSCc1cc(C(=O)NC2(C#N)CCSC2)ccc1F (stereo not drawn) | -77.6 |
| CN(C)Cc1cc(-c2nccn2CCc2cccnc2)ccc1O | 31.3 |
| COCCC(=O)N1CCC2(CC1)CN(S(C)(=O)=O)Cc1ccccc1O2 | -0.66 |
| Cc1ccc(CN2CCC3(CCN(S(=O)(=O)c4ccccc4)C3)C2)o1 (stereo not drawn) | 56.8 |
| Cc1cnn(C2CCCN(C(=O)c3cc[nH]n3)C2)c1 (stereo not drawn) | 64.6 |
| CC(=O)N1CCC(Cc2nccnc2-c2ccnn2C)CC1 | 4.41 |
| Cc1noc(C)c1CN1CC2(CCCCN2c2cncnc2)CC1=O (stereo not drawn) | 65.9 |
| COCCC(=O)N1CC2(CCN(Cc3ccccc3Cl)CC2)C1 | 69.5 |
| N#Cc1ccccc1OCCN1CCCC1Cn1cncn1 (stereo not drawn) | 48.1 |
| Cc1nc(CN2Cc3nccn3CC(CN3CCOCC3)C2)cs1 (stereo not drawn) | -40.1 |
| COCCOCC(C)NC(=O)COc1nn(C)c2nc(C)cc(C)c12 (stereo not drawn) | 9.63 |
| Cc1nn(C(C)C)c2cn(CC(=O)NC3CCSCC3)nc12 | -3.83 |
| Cn1nc(C(=O)NC2(c3ccc(Cl)cc3)CCCC2)ccc1=O | 6.67 |
| Cc1ccc(CN2CC[C@H]3C[C@H](C(=O)N(C)C)O[C@H]3C2)cc1 | 25.5 |
| CCOc1cc(C(=O)N2CCCC(n3nc(C)nc3C)C2)ccn1 (stereo not drawn) | -11.9 |
| Cc1cccc(CN2CCC(c3nnsc3S(C)(=O)=O)CC2)n1 | 30.8 |

| SMILES | INHIBITION [%] |
| --- | --- |
| c1ccc2ncc(CC3CCNCC3)cc2c1 | -0.232 |
| Cc1sc2ncnc(N3CCCC3Cn3cccn3)c2c1C (stereo not drawn) | -53 |
| Cc1ccc(=O)n(Cc2csc(N(C)C3CC3)n2)n1 | -40.6 |
| CN(C)CC(=O)N1C[C@@H]2CC[C@H](Oc3ccccc3Cl)[C@@H]2C1 | 37.5 |
| COCCCNC(=O)CN(C)C(=O)c1ccc(OC)cc1O | 7.925 |
| Cc1nc[nH]c1CN(C)CC1CCCN(CCc2ccc(Cl)cc2)C1 (stereo not drawn) | 33.7 |
| Cc1ccc(C(=O)N2CCc3ncc(Cn4cccn4)n3CC2)cn1 | 30.3 |
| CC(C)c1noc(CN2CCN(C(=O)OC(C)(C)C)C(C)C2)n1 (stereo not drawn) | 33.6 |
| COc1ccc(-n2nnc(C(=O)O)c2-c2ccccn2)cc1 | 32.2 |
| CCc1noc(CN(CC(=O)N2CCCCC2)c2ccc(C)cc2)n1 | 50.1 |
| CC(C)c1nnc(CN2CCC3(CC2)Nc2ccccc2NC3=O)o1 | -20.7 |
| c1ccc(-c2nccc(CNC3CCc4ncnn4C3)n2)cc1 (stereo not drawn) | 36.1 |
| O=S1(=O)CCN2C(=N1)Oc1ccc(S(=O)(=O)N3CCCC3)cc12 | 86.6 |
| Cc1cccc(-n2ncc3c2CCCC3NCc2cnn(C)c2C)c1C (stereo not drawn) | 33.4 |
| CCN1CC(C(=O)NCCn2cccc2)CCC1=O (stereo not drawn) | 44.8 |
| O=C(NCc1cn2c(n1)CN(Cc1ccccn1)CC2)C1CCC1 | -8.94 |
